Records with an inconclusive call do not appear. The source made the active and inactive calls.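 The calls were made as follows, unless noted: active = inhibition over a set limit, the all-compound mean plus 3 SD, in both replicate runs; inconclusive = over that limit in just one replicate run; inactive = at or under that limit in both runs.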
Columns and labels:
[1] = Her2 expression decrease, cell viability multiplex – SKBR3 breast tumor cells, AlphaScreen, ATP viability, primary screen (AID 461;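 active = Her2 level under about 52% in both replicate screens, with viability over 70% of control, limit read from the data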;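 as to Her2 level: lower value means less Her2 protein in the cells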;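 as to viability: percent of carrier control wells set as 100% viability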); conditions: SKBR3 Her2 protein level, 18-24 h, measured here: SKBR3 viability, ATP luminescence, at 10 µM
[2] = target: Receptor tyrosine-protein kinase erbB-2 (Homo sapiens) (UniProt P04626); assay: as above; conditions: 18-24 h, at 10 µM, stronger effect = lower value
[3] = reduced viability of SK-BR-3 breast cancer cells – cell-based, 24 h, human, pilot screen (AID 572;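 active = viability at or below 10% of carrier control in both of two separate runs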;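 also: compound exposure lasted between 18 and 24 h rather than exactly 24 h; 100% = carrier-treated control wells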); conditions: SK-BR-3 viability, CellTiter-Glo luminescence, at 10 µM, stronger effect = lower value
[4] = HUVEC growth inhibition – cell-based, human, primary screen (AID 575;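 active = viability at or below 30% in both replicate assays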;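 also: 100% = median of untreated cell wells with 0.1% DMSO on each plate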); conditions: HUVEC proliferation, CellTiter-Glo luminescence, 72 h; at 10 µM; stronger effect = lower value
[5] = H69AR cell proliferation blockers – human, duplicate replicates, primary screen (AID 580;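 active = viability at or under a set limit in both replicates, limit being median viability minus 3 SD, cut at about 48% in these data, passing the limit was not always enough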;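 also: 100% = mean luminescence of untreated wells and 0% = no signal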); conditions: H69AR lung tumor cells viability, ATP luminescence, 72 h; at 10 µM; stronger effect = lower value
[6] = MRP1 drug-resistance reversers in H69AR cells – cell-based, doxorubicin co-treatment, pilot screen (AID 601;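 active = viability loss from added drug above about 55%, and viability with drug at most 40%, in both replicates, limit read from the data, passing the limit was not always enough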); conditions: CellTiter-Glo, 72 h, at 10 µM; for differential viability (reversal): stronger effect = higher value
[7] = yeast transport mutant growth inhibition pilot in 384-well plates, post-Golgi transport modulator project (AID 636; in the data active = inhibition above about 31%); conditions: absorbance 615 nm, about 18 h, stronger effect = higher value
[8] = growth suppression of yeast trafficking mutant, preliminary HTS, modulators of trafficking downstream of Golgi apparatus project, 1536-format plate, OD 615 nm (AID 637; in the data active = inhibition above about 30%); conditions: yeast transport mutant growth, absorbance 615 nm, 18 h; stronger effect = higher value
[9] = S. cerevisiae growth inhibition in permissive medium (OD615), pilot counter-assay for S. cerevisiae lifespan shortening project, permissive growth control (AID 705;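 active = growth inhibition above 25% in both replicates, a cutoff set 3 SD above the mean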); conditions: OD615, 24 h, at 10 µM, stronger effect = higher value
[10] = S. cerevisiae growth inhibition in restrictive medium, OD615, pilot screen, restrictive growth control, yeast lifespan reduction project (AID 706;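 active = growth inhibition above a set limit, 3 SD over mean compound inhibition, in both replicates, cut at about 43% in these data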;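 also: modified DeaD lifespan yeast strain shifted to restrictive glucose medium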); conditions: OD615, 48 h, at 10 µM, stronger effect = higher value
[11] = doxorubicin toxicity protection in MRP-1 cells – H69AR cells, CellTiter-Glo, duplicate, MRP-1 activator project, pilot screen (AID 807;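 active = viability increase at or above a cutoff of the median across tested compounds plus 3 SD, cut at about 8.5% in these data, passing the limit was not always enough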;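 also: compound pretreatment 18-22 h then 72 h combined with doxorubicin; 0% = doxorubicin alone and 100% = vehicle without doxorubicin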); conditions: H69AR viability with doxorubicin, CellTiter-Glo luminescence; at 10 µM; stronger effect = higher value
[12] = viability of HCT116 without oncogenic beta-catenin – human colon tumor cells, pilot screen (AID 823;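 active = cell viability at or below a set limit in both duplicate runs, the limit being the all-compound median minus 4 SD, cut at about 23% in these data, passing the limit was not always enough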;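 also: 0% = wells killed by 20 µM Hyamine and 100% = untreated DMSO cell wells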); conditions: HCT116 beta-catenin knockout viability, CellTiter-Glo, 60 h; at 10 µM; stronger effect = lower value
[13] = RAM pathway blockade in budding yeast – dse1pr::URA3 reporter, 5-FOA selection, pilot screen (AID 869);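 also: 0% = DMSO wells with no growth and 100% = 10 µM 1-NA-PP1 with full growth; RAM network block rescues cells from 5-FOA so hits raise OD615 growth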; conditions: S. cerevisiae dse1pr::URA3 5-FOA growth, OD615, 2 d; at 10 µM; stronger effect = higher value; strain carries analog-sensitive mutant Cbk1 kinase
[14] = RAM signaling pathway blockade in yeast – S. cerevisiae, Pdr1DBD-CYC8 efflux-inhibited sensitized strain, primary screen (AID 1298;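 active = RAM network inhibition above 8.4% in each of two replicates, 3 SD over the compound average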;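 also: 0% = DMSO untreated cells without growth and 100% = 10 µM 1-NA-PP1 full growth; higher means more yeast growth rescued from 5-FOA killing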); conditions: S. cerevisiae cbk1-as DSE1-URA3 strain, 5-FOA growth OD615, 2 d; at 50 µM; stronger effect = higher value
[15] = viability of PTEN-null HCT116 cells – cell-based, HCT116 clonal line, CellTiter-Glo, pilot screen (AID 824;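 active = viability at or below 27.92% in each of two runs, the all-compound median minus 4 SD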;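 also: 0% = 20 µM Hyamine control and 100% = vehicle cell control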); conditions: HCT116 PTEN-deleted viability, 60 h, at 10 µM, stronger effect = lower value
[16] = H69AR cells + 2 uM doxorubicin, measured here: viability with 2 uM doxorubicin, stronger effect = lower value
[17] = H69AR cells, compound alone cytotoxicity

Receptor tyrosine-protein kinase erbB-2 (Homo sapiens), sequence (P04626 whole entry, looked up): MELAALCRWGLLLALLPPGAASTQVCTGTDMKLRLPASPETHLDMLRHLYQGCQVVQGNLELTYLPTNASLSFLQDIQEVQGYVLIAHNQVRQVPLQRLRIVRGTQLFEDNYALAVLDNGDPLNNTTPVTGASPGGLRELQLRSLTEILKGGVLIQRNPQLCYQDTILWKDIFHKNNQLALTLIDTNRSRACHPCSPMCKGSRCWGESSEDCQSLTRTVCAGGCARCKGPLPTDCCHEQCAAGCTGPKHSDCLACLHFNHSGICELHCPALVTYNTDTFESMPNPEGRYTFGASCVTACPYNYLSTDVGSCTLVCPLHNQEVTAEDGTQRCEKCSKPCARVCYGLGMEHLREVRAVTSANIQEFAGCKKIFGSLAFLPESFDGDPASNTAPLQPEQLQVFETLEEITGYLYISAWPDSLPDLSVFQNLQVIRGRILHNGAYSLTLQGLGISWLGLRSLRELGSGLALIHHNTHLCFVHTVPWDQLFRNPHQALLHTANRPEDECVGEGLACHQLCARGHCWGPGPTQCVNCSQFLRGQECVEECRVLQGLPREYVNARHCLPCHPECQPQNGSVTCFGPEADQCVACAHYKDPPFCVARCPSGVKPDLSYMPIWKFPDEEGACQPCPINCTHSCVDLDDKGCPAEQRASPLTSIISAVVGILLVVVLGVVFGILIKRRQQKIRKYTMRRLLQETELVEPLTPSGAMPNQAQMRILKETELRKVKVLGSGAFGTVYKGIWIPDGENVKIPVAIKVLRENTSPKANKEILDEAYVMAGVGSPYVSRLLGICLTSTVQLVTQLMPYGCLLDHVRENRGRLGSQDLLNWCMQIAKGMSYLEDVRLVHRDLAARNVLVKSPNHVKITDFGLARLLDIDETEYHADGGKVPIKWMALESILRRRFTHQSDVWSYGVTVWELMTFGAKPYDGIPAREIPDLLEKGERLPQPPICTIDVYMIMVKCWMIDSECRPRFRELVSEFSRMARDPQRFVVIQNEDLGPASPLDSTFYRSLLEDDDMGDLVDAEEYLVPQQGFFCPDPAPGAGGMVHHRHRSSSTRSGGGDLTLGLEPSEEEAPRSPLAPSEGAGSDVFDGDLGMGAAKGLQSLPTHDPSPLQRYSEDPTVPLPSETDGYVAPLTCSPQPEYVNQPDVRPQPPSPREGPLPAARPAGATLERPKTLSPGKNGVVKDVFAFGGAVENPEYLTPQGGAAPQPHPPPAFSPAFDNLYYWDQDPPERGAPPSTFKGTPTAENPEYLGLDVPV

Compound | viability [1] [%] | Her2 level [2] | viability [3] | viability [4] | viability [5] | differential viability (reversal) ([6]; H69AR cells + 2 uM doxorubicin) | viability [6, 16] [%] | viability [6, 17] [%] | inhibition [7] | inhibition [8] | growth inhibition [9] | growth inhibition [10] | viability increase [11] | viability [12] | inhibition [13] | RAM network inhibition [14] | viability [15]
Cc1nc(NCc2ccc3c(c2)OCO3)c2oc3ccccc3c2n1 | 99 | 104% (inactive) | 99% (inactive) | 60% (inactive) | 98.3% (inactive) | -8.4% (inactive) | 107 | 98.3 | -0.93% (inactive) | -2.9% (inactive) | -23.6% (inactive) | -6.14% (inactive) | -0.11% (inactive) | 82.7% (inactive) | 0.65% (inactive) | 3.7% (inactive) | 
COCc1nnc(NC(=O)c2ccc(S(=O)(=O)N(C)c3ccccc3)cc2)o1 | 85 | 107% (inactive) | 85% (inactive) | 66.6% (inactive) | 43.7% (active) | -18.5% (inactive) | 62.2 | 43.7 | -3.87% (inactive) | -2.17% (inactive) | 3.04% (inactive) | 9.5% (inactive) | -5.06% (inactive) | 29.7% (inactive) | 0.19% (inactive) | 4.65% (inactive) | 
CCCCc1nc2ccccc2n2cc3c(=O)n(C)c(=O)n(C)c3c12 | 86 | 86% (inactive) | 86% (inactive) | 106% (inactive) | 89.6% (inactive) | 4.81% (inactive) | 84.8 | 89.6 | 0% (inactive) | 2.17% (inactive) | -9.65% (inactive) | -16.2% (inactive) | -4.07% (inactive) | 95.8% (inactive) | 1.36% (inactive) | 0.47% (inactive) | 89.2% (inactive)
O=C(OCC(=O)c1ccc[nH]1)c1ccc(S(=O)(=O)N2CCCCC2)cc1 | 94 | 98% (inactive) | 94% (inactive) | 90.9% (inactive) | 97.8% (inactive) | 16.8% (inactive) | 81 | 97.8 | -3.64% (inactive) | -6.17% (inactive) | -15.2% (inactive) | -4.03% (inactive) | -0.59% (inactive) | 99.8% (inactive) | 3.25% (inactive) | 3.17% (inactive) | 
CCOC(=O)Cn1nc(-c2ccc(Cl)cc2)cc1N | 78 | 116% (inactive) | 78% (inactive) | 91.8% (inactive) | 101% (inactive) | 18% (inactive) | 83.1 | 101 | -7.95% (inactive) | -0.48% (inactive) | -8.98% (inactive) | 2.33% (inactive) | 0.37% (inactive) | 102% (inactive) | 1.88% (inactive) | 5.56% (inactive) | 
COc1cccc(N(C(C)=O)c2nc(C)cc(C)c2C#N)c1 | 102 | 87% (inactive) | 102% (inactive) | 96.1% (inactive) | 104% (inactive) | 8.34% (inactive) | 95.3 | 104 | -7.26% (inactive) | -1.59% (inactive) | -15.4% (inactive) | 9.36% (inactive) | -0.35% (inactive) | 109% (inactive) | 1.36% (inactive) | 2.39% (inactive) | 
Fc1ccc(-c2ccc(-c3nn4c(-c5ccco5)nnc4s3)o2)cc1 | 76 | 63% (inactive) | 76% (inactive) | 77.8% (inactive) | 79.7% (inactive) | 5.16% (inactive) | 74.5 | 79.7 | -4.32% (inactive) | 4.92% (inactive) | 2.35% (inactive) | 60.4% (active) | -3.88% (inactive) | 97.1% (inactive) | 1.25% (inactive) | 2.34% (inactive) | 
CCOCCCNC(=O)CN1CCN(Cc2ccccc2C)C1=O | 83.5 | 96% (inactive) | 83.5% (inactive) | 97.8% (inactive) | 97% (inactive) | 7.06% (inactive) | 89.9 | 97 | -6.8% (inactive) | -7.7% (inactive) | -4.88% (inactive) | 6.12% (inactive) | 0.02% (inactive) | 94.7% (inactive) | 1.54% (inactive) | 1.29% (inactive) | 86.8% (inactive)
COc1cccc2c(=O)c3c(cnn3C)n(C)c12 | 106 | 100% (inactive) | 106% (inactive) | 84.9% (inactive) | 81.9% (inactive) | -10.9% (inactive) | 92.8 | 81.9 | -1.97% (inactive) | 1.27% (inactive) | -1.81% (inactive) | 48.7% (active) | -5.44% (inactive) | 87.1% (inactive) | 1.5% (inactive) | 0.52% (inactive) | 
Cc1[nH]nc2c1C(C1CC=CCC1)C(C#N)=C(N)O2 (stereo not drawn) | 102 | 80% (inactive) | 102% (inactive) | 63.5% (inactive) | 96% (inactive) | 0.85% (inactive) | 95.1 | 96 | 0.65% (inactive) | -9.17% (inactive) | 1.72% (inactive) | 1.64% (inactive) | -5.29% (inactive) | 17.6% (active) | 3.08% (inactive) | -0.5% (inactive) | 
CCN1CCN(C(CNC(=O)c2ccc3c(c2)OCO3)c2cccnc2)CC1 (stereo not drawn) | 89.5 | 93% (inactive) | 89.5% (inactive) | 86.4% (inactive) | 99.6% (inactive) | 9.62% (inactive) | 90 | 99.6 | -2% (inactive) | -6.23% (inactive) | -12.5% (inactive) | -4.73% (inactive) | 0.44% (inactive) | 104% (inactive) | 1.35% (inactive) | 5.59% (inactive) | 96.2% (inactive)
Cc1ccc(C(C(=O)NC2CCCCC2)N2CCOCC2)cc1 (stereo not drawn) | 95 | 100% (inactive) | 95% (inactive) | 106% (inactive) | 95.8% (inactive) | 4.12% (inactive) | 91.7 | 95.8 | -5.89% (inactive) | -4.13% (inactive) | -9.79% (inactive) | -10.3% (inactive) | -2% (inactive) |  | 1.07% (inactive) | 7.79% (inactive) | 89.3% (inactive)
CCCCOC(=O)c1[nH]c2c(c1C)C(=O)CC(c1cc(OC)c(OC)c(OC)c1)C2 (stereo not drawn) | 89 | 74.5% (inactive) | 89% (inactive) | 77.4% (inactive) | 72.4% (inactive) | 0.9% (inactive) | 71.5 | 72.4 | 0.38% (inactive) | -3.33% (inactive) | -13% (inactive) | -18.8% (inactive) | 1.17% (inactive) |  | 1.75% (inactive) | 3.15% (inactive) | 56.6% (inactive)
c1ccc(-c2nnc(CSc3nncs3)o2)cc1 | 104 | 86.5% (inactive) | 104% (inactive) | 88.4% (inactive) | 106% (inactive) | 13.6% (inactive) | 92.9 | 106 | -3.95% (inactive) | -4.67% (inactive) | -16% (inactive) | 8.37% (inactive) | -0.84% (inactive) | 106% (inactive) | 1.01% (inactive) | 5.21% (inactive) | 
N#Cc1c2n(c(=O)[nH]c1=O)CCCCC2 | 112 | 92% (inactive) | 112% (inactive) | 96.2% (inactive) | 103% (inactive) | 3.5% (inactive) | 99.7 | 103 | -2.6% (inactive) | -7.46% (inactive) | -9.79% (inactive) | 1.1% (inactive) | 1.19% (inactive) | 99.5% (inactive) | -0.04% (inactive) | 6.34% (inactive) | 
Cc1cc(C)c2c(=O)n(CC(=O)N3CCC(Cc4ccccc4)CC3)sc2n1 | 108 | 84% (inactive) | 108% (inactive) | 77% (inactive) | 3.96% (active) | -6.3% (inactive) | 10.3 | 3.96 | -6.53% (inactive) | -2.17% (inactive) | 73% (active) | 89.2% (active) | -6.66% (inactive) |  | 1.6% (inactive) | 3.67% (inactive) | 68.7% (inactive)
COc1cccc(CNC(=O)CCS(=O)(=O)c2cccc3nsnc23)c1 | 106 | 91% (inactive) | 106% (inactive) | 105% (inactive) | 89.6% (inactive) | -6.93% (inactive) | 96.6 | 89.6 | -7.67% (inactive) | 0.95% (inactive) | -8.72% (inactive) | -10.3% (inactive) | -2.45% (inactive) |  | 1.32% (inactive) | 0.77% (inactive) | 97.1% (inactive)
CC(=O)NCC(=O)N(Cc1ccco1)C1(C(=O)NC2CCCCC2)CCCCC1 | 140 | 93% (inactive) | 140% (inactive) | 103% (inactive) | 90.9% (inactive) | 2.67% (inactive) | 88.3 | 90.9 | -9.59% (inactive) | 2.7% (inactive) | -7.64% (inactive) | 2.32% (inactive) | -5.15% (inactive) |  | 2.22% (inactive) | -0.72% (inactive) | 90% (inactive)
CCCSc1nc2c(cnn2-c2ccc(C)cc2)c(=O)[nH]1 | 93 | 99% (inactive) | 93% (inactive) | 7.04% (active) | 19.1% (active) | -3.51% (inactive) | 22.6 | 19.1 | -2% (inactive) | -2.62% (inactive) | -8.62% (inactive) | 6.35% (inactive) | -8.01% (inactive) | 40.5% (inactive) | 3.78% (inactive) | 4.52% (inactive) | 
O=C(CCNS(=O)(=O)c1cccc2nsnc12)NCc1cccs1 | 101 | 85.5% (inactive) | 101% (inactive) | 94.3% (inactive) | 96% (inactive) | 0.62% (inactive) | 95.4 | 96 | -9.45% (inactive) | 4.13% (inactive) | -4.72% (inactive) | -7.42% (inactive) | -3.39% (inactive) |  | 1.54% (inactive) | 3.13% (inactive) | 95.4% (inactive)

Source: PubChem BioAssay
